Results filed as inconclusive are left out. Active and inactive are the calls of the source. Unless noted, how the calls were made is not given here.
Experiments:
[1] = rapamycin-like changes in RPL19A-GFP expression – cell-based, S. cerevisiae, multiplex flow cytometry, primary screen (AID 1862; in the data active means percent of DMSO control GFP below about 86%;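 further: lower values mimic rapamycin by blocking the RPL19A rise seen in DMSO cells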); conditions: S. cerevisiae RPL19A-GFP strain, flow cytometry fluorescence, 3 h; at 10 µM; stronger effect = lower value
[2] = TOR pathway GLN3 branch reporter MEP2-GFP changes – S. cerevisiae, multiplex flow cytometry, primary screen (AID 1867;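 active means GFP response, as percent of the DMSO control, above the screen-wide mean plus 3 SD, about 139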;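 further: median GFP channel fluorescence of barcode-gated MEP2-GFP cells measured by flow cytometry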); conditions: S. cerevisiae MEP2-GFP strain, 3 h, at 10 µM, stronger effect = higher value
[3] = TOR pathway RTG branch CIT2 reporter changes – S. cerevisiae, GFP fusion, multiplex flow cytometry, primary screen (AID 1870;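 active means percent response above a set limit, the screen-wide mean plus 3 SD, cut at about 130% in these data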;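 further: barcoded CIT2-GFP strain pooled with four other GFP strains with rapamycin as positive control; median GFP fluorescence per well over plate mean of DMSO wells so 100% = DMSO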); conditions: S. cerevisiae CIT2-GFP expression, 3 h, at 10 µM, stronger effect = higher value
[4] = TOR pathway LAP4-GFP level changes – S. cerevisiae, multiplex flow cytometry, primary screen (AID 1873;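 active means GFP signal, as percent of the solvent control, above the screen mean plus 3 SD, about 149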); conditions: S. cerevisiae LAP4-GFP expression, 3 h, at 10 µM, stronger effect = higher value
[5] = yeast AGP1-GFP level changes, GLN3 branch – cell-based, multiplex flow cytometry, S. cerevisiae, primary screen (AID 1887;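 active means GFP signal above the screen-wide mean plus 3 SD, that is over about 124.5% of the solvent control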;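 further: AGP1-GFP fusion strain of S. cerevisiae within a five-strain barcoded multiplex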); conditions: 3 h, at 10 µM, stronger effect = higher value
[6] = reduced mouse 2C T cell binding to pMHC/ICAM-1 vesicles – MLPCN validation set, flow cytometry, LFA-1/ICAM-1 modulator project, pilot screen (AID 2523;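 active means response below a set limit, under 55% cells CD8-positive and vesicle-bound, and CD8 cells' 90th-percentile brightness under 279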;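 on vesicle binding response: mean PE anti-B7-1 fluorescence of CD8+ cells relative to row control; 100% = QL9-loaded vesicles with DMSO vehicle in the same plate row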); conditions: 2C mouse CD8+ T cells, at 7 µM, stronger effect = lower value; double positive events: measured here: CD8+/vesicle+ event percentage
[7] = target: Integrin beta-1 (Homo sapiens) + Integrin alpha-4 (Homo sapiens) (UniProt P13612+P05556); assay: alpha4beta1 integrin LIBS antibody binding reduction – U937 cells, HUTS-21 mAb, flow cytometry, validation set, VLA-4 allosteric modulator project, pilot screen (AID 2674;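 active means inhibition above 50%, about 3 SD of the validation set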;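 further: antibody binding induced by the VLA-4 ligand LDV present at three times its Kd; 0% = LDV ligand with antibody and no compound and 100% = antibody without LDV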); conditions: HUTS-21 LIBS mAb binding, at 6.7 µM, stronger effect = higher value
Sequence of Integrin beta-1 (Homo sapiens) + Integrin alpha-4 (Homo sapiens) (P05556 whole entry, looked up): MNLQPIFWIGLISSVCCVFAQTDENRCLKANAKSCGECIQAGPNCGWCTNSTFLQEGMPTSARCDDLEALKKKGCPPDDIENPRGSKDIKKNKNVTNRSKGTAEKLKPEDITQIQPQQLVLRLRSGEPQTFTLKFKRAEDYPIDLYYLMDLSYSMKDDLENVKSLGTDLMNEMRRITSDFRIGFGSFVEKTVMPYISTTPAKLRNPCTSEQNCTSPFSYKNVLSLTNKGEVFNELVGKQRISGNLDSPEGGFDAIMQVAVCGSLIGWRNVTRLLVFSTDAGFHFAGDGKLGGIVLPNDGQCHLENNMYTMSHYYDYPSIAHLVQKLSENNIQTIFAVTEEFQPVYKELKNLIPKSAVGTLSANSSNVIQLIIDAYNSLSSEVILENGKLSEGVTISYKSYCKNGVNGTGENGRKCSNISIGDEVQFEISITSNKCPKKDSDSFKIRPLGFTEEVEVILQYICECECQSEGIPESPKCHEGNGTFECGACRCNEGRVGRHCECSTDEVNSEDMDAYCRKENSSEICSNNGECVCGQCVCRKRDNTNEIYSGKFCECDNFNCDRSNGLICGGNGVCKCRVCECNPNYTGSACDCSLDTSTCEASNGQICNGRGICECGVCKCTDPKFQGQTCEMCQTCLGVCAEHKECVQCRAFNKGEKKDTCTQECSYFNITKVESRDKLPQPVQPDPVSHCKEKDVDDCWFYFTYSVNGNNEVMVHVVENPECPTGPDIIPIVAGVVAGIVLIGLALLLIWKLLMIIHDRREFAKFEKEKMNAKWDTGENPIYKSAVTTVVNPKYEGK
Sequence of Integrin beta-1 (Homo sapiens) + Integrin alpha-4 (Homo sapiens) (P13612 whole entry, looked up): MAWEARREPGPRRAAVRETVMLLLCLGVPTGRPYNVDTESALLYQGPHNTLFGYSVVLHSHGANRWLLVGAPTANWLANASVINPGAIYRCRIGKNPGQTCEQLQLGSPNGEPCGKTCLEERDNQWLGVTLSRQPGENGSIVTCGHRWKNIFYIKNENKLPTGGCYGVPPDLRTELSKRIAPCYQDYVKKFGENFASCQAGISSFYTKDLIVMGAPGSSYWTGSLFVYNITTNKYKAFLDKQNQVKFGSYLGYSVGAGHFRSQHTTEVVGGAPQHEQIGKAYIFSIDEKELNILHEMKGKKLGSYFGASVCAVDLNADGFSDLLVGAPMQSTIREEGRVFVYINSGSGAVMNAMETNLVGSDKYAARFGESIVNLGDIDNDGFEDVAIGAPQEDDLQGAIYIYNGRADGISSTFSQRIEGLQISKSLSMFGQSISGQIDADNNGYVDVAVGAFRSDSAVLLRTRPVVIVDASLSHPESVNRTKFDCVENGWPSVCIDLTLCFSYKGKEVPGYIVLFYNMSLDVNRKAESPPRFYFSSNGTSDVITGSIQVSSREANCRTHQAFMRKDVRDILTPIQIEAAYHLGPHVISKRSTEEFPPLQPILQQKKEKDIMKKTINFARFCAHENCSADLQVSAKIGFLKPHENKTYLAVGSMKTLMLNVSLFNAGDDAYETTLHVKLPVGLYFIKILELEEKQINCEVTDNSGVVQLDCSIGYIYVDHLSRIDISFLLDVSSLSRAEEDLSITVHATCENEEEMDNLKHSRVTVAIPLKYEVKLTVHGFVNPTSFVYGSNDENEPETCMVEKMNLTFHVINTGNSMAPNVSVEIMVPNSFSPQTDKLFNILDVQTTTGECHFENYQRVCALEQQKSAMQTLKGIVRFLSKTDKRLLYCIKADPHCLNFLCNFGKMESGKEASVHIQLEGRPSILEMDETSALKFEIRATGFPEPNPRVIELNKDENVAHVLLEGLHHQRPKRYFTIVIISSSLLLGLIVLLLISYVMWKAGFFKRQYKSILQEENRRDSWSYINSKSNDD

[8] = calorie-restriction mimetic ROS inhibitors, yeast – validation compound set, pilot screen (AID 2706;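 active means superoxide response below 65% of plate, a cut near 3 SD across the whole screen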;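 further: yeast exposed to compound for one week at 30 degrees C before staining; 100% = mean of all compound wells on the same plate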); conditions: S. cerevisiae aging, superoxide DHE fluorescence; at 10 µM; stronger effect = lower value
[9] = target: Beta-adrenergic receptor kinase 1 (Homo sapiens) (UniProt P25098); assay: GRK2 binders displacing RNA aptamer, biochemical, validation, human GRK2, bead flow cytometry (AID 488806;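 active means aptamer binding inhibition above 30%, about 3 SD of noise from non-fluorescent compounds; inactive means inhibition at or below 30%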); conditions: bead-bound GRK2, FAM-aptamer displacement, at 10 µM, stronger effect = higher value
Sequence of Beta-adrenergic receptor kinase 1 (Homo sapiens) (P25098 whole entry, looked up): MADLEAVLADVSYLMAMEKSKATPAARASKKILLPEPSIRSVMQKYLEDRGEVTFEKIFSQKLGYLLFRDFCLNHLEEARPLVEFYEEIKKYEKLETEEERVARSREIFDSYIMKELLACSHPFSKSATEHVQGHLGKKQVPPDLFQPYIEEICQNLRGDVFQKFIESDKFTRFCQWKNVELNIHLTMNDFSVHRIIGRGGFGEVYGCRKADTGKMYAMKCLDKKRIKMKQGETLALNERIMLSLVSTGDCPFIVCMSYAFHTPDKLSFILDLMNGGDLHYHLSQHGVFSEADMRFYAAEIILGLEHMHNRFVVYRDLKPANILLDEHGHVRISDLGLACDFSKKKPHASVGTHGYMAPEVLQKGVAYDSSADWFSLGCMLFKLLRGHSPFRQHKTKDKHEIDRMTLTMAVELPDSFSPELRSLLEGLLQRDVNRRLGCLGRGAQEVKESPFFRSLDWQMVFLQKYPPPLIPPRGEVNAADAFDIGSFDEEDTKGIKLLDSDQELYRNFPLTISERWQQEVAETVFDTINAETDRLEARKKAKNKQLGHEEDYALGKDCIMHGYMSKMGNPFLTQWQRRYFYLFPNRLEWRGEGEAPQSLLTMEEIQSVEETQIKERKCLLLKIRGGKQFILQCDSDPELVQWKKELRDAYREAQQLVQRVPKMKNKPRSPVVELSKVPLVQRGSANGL

[10] = target: Beta-2 adrenergic receptor (Homo sapiens) (UniProt P07550); assay: agonist-induced loss of surface beta2AR – cell-based, FAP fluorogen, flow cytometry, validation set, pilot screen (AID 504459;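 active means percent response above 42, roughly 3 SD of non-fluorescent test compounds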;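 further: agonist-driven loss of surface beta2AR via internalization measured by FAP dye flow cytometry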); conditions: Am2.2-beta2AR cells, at 10 µM, stronger effect = higher value
Sequence of Beta-2 adrenergic receptor (Homo sapiens) (P07550 whole entry, looked up): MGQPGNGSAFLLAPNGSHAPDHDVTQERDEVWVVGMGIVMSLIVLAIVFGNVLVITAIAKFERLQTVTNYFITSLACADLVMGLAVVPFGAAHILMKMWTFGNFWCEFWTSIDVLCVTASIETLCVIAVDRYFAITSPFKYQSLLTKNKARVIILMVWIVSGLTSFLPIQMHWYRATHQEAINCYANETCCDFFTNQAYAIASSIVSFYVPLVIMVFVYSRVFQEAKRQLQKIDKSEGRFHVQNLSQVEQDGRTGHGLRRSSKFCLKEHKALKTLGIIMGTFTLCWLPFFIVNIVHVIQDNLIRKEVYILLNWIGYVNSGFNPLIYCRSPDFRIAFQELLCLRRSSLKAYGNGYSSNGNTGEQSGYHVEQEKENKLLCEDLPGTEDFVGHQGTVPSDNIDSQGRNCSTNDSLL

[11] = target: AP-2 complex subunit beta (Homo sapiens) (UniProt P63010); assay: beta-arrestin/AP2 interaction blockers – biochemical, validation set, GST-AP2 beads, flow cytometry, pilot screen (AID 504541;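 active means inhibition above 54%, about 3 SD of non-fluorescent compounds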;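 further: AP2 carries R879A mutation and is captured from E. coli lysate; bead-bound FITC arrestin peptide fluorescence measuring arrestin peptide binding to AP2; 0% = DMSO wells and 100% = excess unlabeled arrestin peptide control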); conditions: FITC arrestin peptide, at 10 µM, stronger effect = higher value
[12] = cytosolic pH regulators acting via V-ATPase – S. cerevisiae, pHLuorin, HTS validation (AID 504600; in the data active means response above about 15%;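 further: plate controls were DMSO for no effect and reference compound for full effect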); conditions: V-ATPase proton transport, at 10 µM, stronger effect = higher value
[13] = test system: anti-desmoglein-3 scFv antibody binding to human DSG3; assay: blockers of pathogenic pemphigus antibody–desmoglein-3 binding – biochemical, validation compound set, bead-based, flow cytometry, pilot screen (AID 588368;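 active means binding below the plate cutoff, the plate median minus 3 SD, with a reading above zero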;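 further: signal is the median channel fluorescence of bead-bound GFP antibody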); conditions: Protein G beads, DSG3-Fc, scFv-GFP binding, at 10 µM, stronger effect = lower value
[14] = test system: Botulinum neurotoxin type F light chain protease (Clostridium botulinum); assay: Clostridium botulinum type F light chain protease inhibitors, microsphere substrate cleavage, validation (AID 588459); conditions: multiplex microsphere protease substrate cleavage assay, flow cytometry; at 10 µM; stronger effect = higher value
[15] = target: Botulinum neurotoxin type A (Clostridium botulinum) (UniProt P0DPI0); assay: BoNT/A light chain protease inhibitors, biochemical, multiplex microsphere flow cytometry, validation set (AID 588460); conditions: at 10 µM, stronger effect = higher value
Sequence of Botulinum neurotoxin type A (Clostridium botulinum) (P0DPI0 whole entry, looked up): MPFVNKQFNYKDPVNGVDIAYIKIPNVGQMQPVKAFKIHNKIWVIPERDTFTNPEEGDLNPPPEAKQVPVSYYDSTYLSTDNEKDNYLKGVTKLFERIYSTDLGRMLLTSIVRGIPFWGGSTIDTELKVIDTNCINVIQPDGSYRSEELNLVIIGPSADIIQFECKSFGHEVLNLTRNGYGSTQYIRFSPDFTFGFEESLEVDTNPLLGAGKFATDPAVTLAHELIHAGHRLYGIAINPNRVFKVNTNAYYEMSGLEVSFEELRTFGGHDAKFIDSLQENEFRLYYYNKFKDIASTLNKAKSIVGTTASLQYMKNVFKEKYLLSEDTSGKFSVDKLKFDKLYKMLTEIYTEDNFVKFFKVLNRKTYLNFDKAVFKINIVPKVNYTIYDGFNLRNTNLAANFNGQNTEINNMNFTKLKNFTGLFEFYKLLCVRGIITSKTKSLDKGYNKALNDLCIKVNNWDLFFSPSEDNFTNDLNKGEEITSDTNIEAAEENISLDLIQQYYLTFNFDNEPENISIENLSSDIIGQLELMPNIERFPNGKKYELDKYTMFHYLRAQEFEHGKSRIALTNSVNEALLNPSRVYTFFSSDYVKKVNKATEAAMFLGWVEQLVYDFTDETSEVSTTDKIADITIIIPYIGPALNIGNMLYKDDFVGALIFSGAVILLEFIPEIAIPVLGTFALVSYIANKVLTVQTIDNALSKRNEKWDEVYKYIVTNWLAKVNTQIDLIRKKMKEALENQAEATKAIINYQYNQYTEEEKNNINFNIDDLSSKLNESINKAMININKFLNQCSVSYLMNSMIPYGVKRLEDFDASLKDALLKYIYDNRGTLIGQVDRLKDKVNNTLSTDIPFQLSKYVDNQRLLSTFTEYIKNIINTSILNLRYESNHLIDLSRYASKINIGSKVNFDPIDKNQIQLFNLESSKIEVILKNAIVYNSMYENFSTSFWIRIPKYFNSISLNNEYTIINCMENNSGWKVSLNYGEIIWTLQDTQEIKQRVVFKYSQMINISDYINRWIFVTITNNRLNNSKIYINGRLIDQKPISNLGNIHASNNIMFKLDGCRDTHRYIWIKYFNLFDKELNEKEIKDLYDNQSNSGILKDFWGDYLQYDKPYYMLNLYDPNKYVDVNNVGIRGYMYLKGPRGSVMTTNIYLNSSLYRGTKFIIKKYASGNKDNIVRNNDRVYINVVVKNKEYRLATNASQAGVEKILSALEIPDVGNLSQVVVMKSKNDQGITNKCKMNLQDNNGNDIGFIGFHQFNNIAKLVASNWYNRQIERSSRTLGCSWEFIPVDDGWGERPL

[16] = target: Lethal factor (Bacillus anthracis) (UniProt P15917); assay: Bacillus anthracis lethal factor inhibition, microsphere flow cytometry protease assay, validation at 10 µM (AID 588461); conditions: multiplex microsphere protease cleavage assay, stronger effect = higher value
[17] = Nile Red efflux blockade in pump-expressing yeast – validation compound set, multiplex, phenotypic, pilot screen (AID 588506;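 active means efflux inhibition above 0.42, the validation set average plus 4 SD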;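 further: Nile Red retained in cells so higher fluorescence means more efflux inhibition; 0 = negative control wells and 1 = enniatin B 25 µM full block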); conditions: S. cerevisiae pump-expressing triplex, Nile Red efflux flow cytometry; at 10 µM; stronger effect = higher value
[18] = target: ATP-binding cassette sub-family B member 6 (Homo sapiens) (UniProt Q9NP58); assay: blockers of ABCB6-driven porphyrin uptake – K562-ABCB6 cells, flow cytometry, validation set, pilot screen (AID 588550;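 active means inhibition above the screen-wide mean plus 3 SD, about 51%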;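 further: 0% = DMSO wells and 100% = benzethonium chloride 70 µM positive control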); conditions: K562-ABCB6 porphyrin accumulation, 1 h, at 10 µM, stronger effect = higher value
Sequence of ATP-binding cassette sub-family B member 6 (Homo sapiens) (Q9NP58 whole entry, looked up): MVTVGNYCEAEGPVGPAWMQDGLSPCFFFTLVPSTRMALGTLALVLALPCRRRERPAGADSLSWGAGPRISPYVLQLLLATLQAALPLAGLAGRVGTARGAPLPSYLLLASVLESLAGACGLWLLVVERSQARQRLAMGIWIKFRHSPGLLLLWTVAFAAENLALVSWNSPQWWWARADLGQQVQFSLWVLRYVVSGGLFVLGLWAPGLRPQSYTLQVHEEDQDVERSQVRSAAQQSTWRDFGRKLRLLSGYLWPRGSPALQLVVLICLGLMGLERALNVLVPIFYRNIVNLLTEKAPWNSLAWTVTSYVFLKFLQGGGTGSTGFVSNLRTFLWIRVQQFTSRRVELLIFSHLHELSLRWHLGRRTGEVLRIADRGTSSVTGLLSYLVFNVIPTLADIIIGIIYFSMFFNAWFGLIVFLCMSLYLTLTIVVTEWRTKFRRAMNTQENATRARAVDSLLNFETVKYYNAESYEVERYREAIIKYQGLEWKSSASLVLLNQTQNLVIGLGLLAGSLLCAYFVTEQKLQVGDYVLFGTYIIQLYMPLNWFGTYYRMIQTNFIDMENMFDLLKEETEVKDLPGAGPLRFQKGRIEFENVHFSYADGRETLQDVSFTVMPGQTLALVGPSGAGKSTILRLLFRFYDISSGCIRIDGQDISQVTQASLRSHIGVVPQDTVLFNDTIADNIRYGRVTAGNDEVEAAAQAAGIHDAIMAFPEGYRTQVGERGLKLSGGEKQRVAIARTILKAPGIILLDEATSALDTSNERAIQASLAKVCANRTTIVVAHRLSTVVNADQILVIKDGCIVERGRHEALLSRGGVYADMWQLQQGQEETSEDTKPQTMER

[19] = AML differentiation inducers, ER-HoxA9 marrow cells – cell-based, GFP/MAC1 double positive, flow cytometry, validation set, primary screen (AID 588685;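 active means differentiation response of at least 50%, scaled between solvent and reference control, from cells with both markers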;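 further: compound exposure lasts four days before antibody staining and flow analysis; 0% = DMSO wells and 100% = 5 µM fulvestrant positive control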); conditions: stronger effect = higher value

O=C1NCCN2CCCC12 (stereo not given)
active: response [12] 113%
inactive: percent of DMSO control GFP [1] 100% | GFP response vs DMSO [2] 99.7% | percent response of DMSO control [3] 102% | GFP response vs DMSO [4] 93.7% | GFP response, % of DMSO [5] 102% | vesicle binding response [6] 108% | inhibition [7] 12.3% | superoxide response (% of plate) [8] 92.8% | aptamer binding inhibition [9] 0% | response [10] 0.01% | inhibition [11] 4.79% | binding (% of control) [13] 101% | inhibition [14] -0.2% | inhibition [15] -0.6% | inhibition [16] 5.9% | efflux inhibition (fraction of control) [17] -0.09 | inhibition [18] 21% | differentiation response [19] -11.9%
58.7%: double positive events [6]

CCN(CC)CCOC(=O)C(O)(c1ccccc1)c1ccccc1
62%: double positive events [6]
inactive: percent of DMSO control GFP [1] 102% | GFP response vs DMSO [2] 108% | percent response of DMSO control [3] 96.5% | GFP response vs DMSO [4] 92.6% | GFP response, % of DMSO [5] 94.5% | vesicle binding response [6] 152% | inhibition [7] 2.93% | superoxide response (% of plate) [8] 90.4% | aptamer binding inhibition [9] 2% | response [10] 10.4% | inhibition [11] 0.48% | response [12] -1.11% | binding (% of control) [13] 108% | inhibition [14] -2% | inhibition [15] -0.9% | inhibition [16] -5.6% | efflux inhibition (fraction of control) [17] -0.095 | inhibition [18] -101% | differentiation response [19] 7.13%

c1ccc2c(c1)[nH]c1cnccc12
62.8%: double positive events [6]
inactive: percent of DMSO control GFP [1] 102% | GFP response vs DMSO [2] 97.2% | percent response of DMSO control [3] 104% | GFP response vs DMSO [4] 88.1% | GFP response, % of DMSO [5] 95.9% | vesicle binding response [6] 961% | inhibition [7] -18.1% | superoxide response (% of plate) [8] 99.7% | aptamer binding inhibition [9] 0% | response [10] -10.7% | inhibition [11] -7.59% | response [12] -0.12% | binding (% of control) [13] 96.1% | inhibition [14] 5.3% | inhibition [15] 2.5% | inhibition [16] -4.7% | efflux inhibition (fraction of control) [17] 0.14 | inhibition [18] 0% | differentiation response [19] 2.2%

CC(=O)OC1C2CCC1C(N1CCCC1)CC2 (stereo not given)
inactive: percent of DMSO control GFP [1] 98.7% | GFP response vs DMSO [2] 106% | percent response of DMSO control [3] 97.7% | GFP response vs DMSO [4] 104% | GFP response, % of DMSO [5] 115% | vesicle binding response [6] 162% | inhibition [7] 9.1% | superoxide response (% of plate) [8] 91.4% | aptamer binding inhibition [9] 0% | response [10] -10.9% | inhibition [11] -16% | response [12] -1.91% | binding (% of control) [13] 103% | inhibition [14] -2.3% | inhibition [15] -0.8% | inhibition [16] -5.2% | efflux inhibition (fraction of control) [17] -0.04 | inhibition [18] 3% | differentiation response [19] -12.9%
67.3%: double positive events [6]

O=c1c2ccccc2nc(/C=C/c2ccc3c(c2)OCO3)n1-c1ccccc1
59.9%: double positive events [6]
inactive: percent of DMSO control GFP [1] 102% | GFP response vs DMSO [2] 105% | percent response of DMSO control [3] 100% | GFP response vs DMSO [4] 110% | GFP response, % of DMSO [5] 98.9% | vesicle binding response [6] 140% | inhibition [7] 1.44% | superoxide response (% of plate) [8] 90.1% | aptamer binding inhibition [9] 4% | response [10] -4.14% | inhibition [11] -1.43% | response [12] -7.21% | binding (% of control) [13] 106% | inhibition [14] -0.7% | inhibition [15] 0.6% | inhibition [16] -5% | efflux inhibition (fraction of control) [17] 0.33 | inhibition [18] 0% | differentiation response [19] 7.82%

C[C@H]1OC[C@@H](C[N+](C)(C)C)O1
inactive: percent of DMSO control GFP [1] 100% | GFP response vs DMSO [2] 98.7% | percent response of DMSO control [3] 101% | GFP response vs DMSO [4] 92.6% | GFP response, % of DMSO [5] 96.2% | vesicle binding response [6] 144% | inhibition [7] -6.45% | superoxide response (% of plate) [8] 95.3% | aptamer binding inhibition [9] 3% | response [10] 2.48% | inhibition [11] 5.6% | response [12] 4.51% | binding (% of control) [13] 102% | inhibition [14] 0.4% | inhibition [15] 0.4% | inhibition [16] 4.6% | efflux inhibition (fraction of control) [17] -0.16 | inhibition [18] -2% | differentiation response [19] -10.4%
62.3%: double positive events [6]

Cc1cc2c(C(C)C)c(O)c(O)c(C=O)c2c(O)c1-c1c(C)cc2c(C(C)C)c(O)c(O)c(C=O)c2c1O
63.4%: double positive events [6]
inactive: percent of DMSO control GFP [1] 107% | GFP response vs DMSO [2] 103% | percent response of DMSO control [3] 97% | GFP response vs DMSO [4] 130% | GFP response, % of DMSO [5] 112% | vesicle binding response [6] 161% | inhibition [7] 11.7% | superoxide response (% of plate) [8] 119% | aptamer binding inhibition [9] 5% | response [10] -1.41% | inhibition [11] 14% | response [12] 1.35% | inhibition [14] 2.6% | inhibition [15] 0.9% | inhibition [16] -7.5% | efflux inhibition (fraction of control) [17] 0.25 | inhibition [18] -3% | differentiation response [19] 16.7%
active: binding (% of control) [13] 64.8%

O=c1cccc2n1C[C@H]1C[C@@H]2CN2CCCC[C@@H]12
61.7%: double positive events [6]
inactive: percent of DMSO control GFP [1] 97.6% | GFP response vs DMSO [2] 111% | percent response of DMSO control [3] 94.8% | GFP response vs DMSO [4] 118% | GFP response, % of DMSO [5] 98.1% | vesicle binding response [6] 124% | inhibition [7] -9.98% | superoxide response (% of plate) [8] 100% | aptamer binding inhibition [9] -2% | response [10] 2.05% | inhibition [11] -2.4% | response [12] -3.47% | binding (% of control) [13] 101% | inhibition [14] -0.6% | inhibition [15] -0.2% | inhibition [16] -7.3% | efflux inhibition (fraction of control) [17] -0.03 | inhibition [18] 4% | differentiation response [19] -24.8%
